# In PubChem BioAssay AID1347385 (Zoeller Lab, School of Medicine, Boston University, 2020):
# Among all 20,000 compounds or so, about 85 (0.4%) were called active.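 The calls were made as follows: active = cell survival signal 2 SD away from solvent-only control wells, confirmed on one or two retests; inactive = the rest.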 The full list was thinned out, with actives kept by preference.
# Assay: phospholipid synthesis inhibitors, CHO cells, primary screen, ZR-82 cells, Enamine library, screen 3 (AID 1347385);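 also: 3 h compound exposure then viability read about one day after UV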
# Details: ZR-82 CHO cells, pyrene fatty acid UV survival, CellTiter Blue, peroxisome-deficient CHO-K1 mutant line, plus DGAT-1, DGAT-2 and ACAT inhibitors; at 10 µM unless noted
row,SMILES,outcome
1,Cc1cc(C=C2Sc3ccccc3N2C)cc(C)[n+]1CCCn1ccnc1,inactive
2,O=[N+]([O-])c1ccc2[nH]c(O)c(N=Nc3ccc(C(F)(F)F)cc3[N+](=O)[O-])c2c1,inactive
3,C#CCN=Cc1c(O)n(CCOC)c(=S)[nH]c1=O,inactive
4,Brc1ccc2nc(-n3nc4ccccc4n3)nc(-c3ccccc3)c2c1,inactive
5,Cc1cc(NC(=O)Cn2c(=O)/c(=C\c3ccc(C)s3)s/c2=C\C(=O)C(C)(C)C)no1,inactive
6,C(=N\n1c(-c2ccc(-c3ccccc3)cc2)csc1=NCCc1ccccc1)/c1ccccn1,inactive [setting not given]
7,C(=Nc1ccc2c(c1)OCO2)c1ccc2ncccc2c1,inactive
8,C=CCN1C(=O)/C(=C/c2c(NC3CC(C)(C)NC(C)(C)C3)nc3ccc(C)cn3c2=O)SC1=S,inactive
9,Cn1cc(-c2nn(-c3ccccc3)cc2/C=N/NC(N)=S)c2ccccc21,inactive [setting not given]
10,CCCCn1c(N)c(N(CC)C(=O)/C=C/c2ccco2)c(=O)[nH]c1=O,inactive
11,Cc1ccc(C)c(C2C3=C(CC(C)(C)CC3=O)Nc3nc(-c4cccnc4)nn32)c1 (stereo not drawn),inactive
12,Cc1nc2sc3c(c2c2nnnn12)CCCC3,inactive
13,O=S(=O)(c1ccc(Cl)c(N=C2SCCN2C2CCCCC2)c1)N1CCOCC1,inactive
14,O=[N+]([O-])c1ccc(-c2c[n+](=O)c3c(n2[O-])CCCCC3)cc1,inactive
15,C#CC(CC)(CC)NC(=O)CCc1nc2sc3c(c2c(=O)[nH]1)CCCC3,inactive
16,O=c1/c(=C/c2ccc(F)cc2)sc2n1CCN=2,inactive
17,Cc1noc(C)c1COc1ncnc2sc3c(c12)CCCC3,inactive
18,CC1(C)CCCC(C)(C)N1Sc1ccccc1,inactive
19,CN(C)C(=O)CN(C)C(=O)CN1C(=O)NC2(CCCCCC2)C1=O,inactive
20,O=C1OCC(CO)(CO)N=C1NNc1ccc(I)cc1,inactive
21,Cc1sc2nc(-c3cccs3)nc(Sc3nnc(C4CC4)o3)c2c1C,inactive
22,CCNc1n[nH]c(=S)s1,inactive
23,Cc1ccc(C)n1-n1c(C)nc2sc3c(c2c1=O)CCCC3,inactive
24,O=[N+]([O-])c1ccc(-n2nnc3ccccc32)c(Cl)c1,inactive
25,CCOC(=O)/C=C1\SCC(=O)N1CCSc1nnc(C)s1,inactive
26,O=c1c(Cl)c(N2CCCC2)cnn1-c1ccccc1,inactive

row,SMILES,outcome
1,Fc1ccc(NC(=S)NNc2ccnc3cc(Cl)ccc23)cc1Cl,inactive
2,CC(C)CNC(=O)NC(=O)C1CCCCC1,inactive
3,Clc1ccccc1C1Oc2ccccc2C2CC(c3ccc4c(c3)OCCO4)=NN21 (stereo not drawn),inactive
4,Brc1ccccc1C1N=C(c2ccccc2)NO1 (stereo not drawn),inactive
5,O=C(Nc1ccccc1)NC(NC(=S)Nc1ccc(I)cc1)C(Cl)(Cl)Cl (stereo not drawn),inactive
6,CC1CCC2(CC1)NC(=O)N(CC1CC1(Cl)Cl)C2=O (stereo not drawn),inactive
7,CC(C)CN(C1CCS(=O)(=O)C1)S(=O)(=O)c1ccc(Cl)cc1 (stereo not drawn),inactive
8,O=S1(=O)CCC(NC2CCCCC2)C1 (stereo not drawn),inactive
9,S=C1NC(c2ccccc2)=NCN1N(c1ccccc1)c1ccccc1,inactive
10,CC(C)CN(C(=O)CSc1nncn1C)C1CCS(=O)(=O)C1 (stereo not drawn),inactive
11,O=C1Nc2ccc([N+](=O)[O-])cc2/C1=N/n1cnnc1,inactive [setting not given]
12,O=S(=O)(c1cc(Br)ccc1Br)N1CCCc2ccccc21,inactive
13,NC(CSC12CC3CC(CC(C3)C1)C2)C(=O)O (stereo not drawn),inactive
14,O=c1cc(COc2cc(Cl)c(Cl)cc2Cl)nc2ccc(Br)cn12,inactive
15,O=S(=O)(Oc1cccc2cccnc12)c1ccc2ccccc2c1,inactive
16,O=C(COC(=O)Cn1cc(C(F)(F)F)ccc1=O)NC(=O)NC1CCCC1,inactive
17,CC(C)N(CCNS(=O)(=O)c1ccccc1)C(C)C,inactive
18,CN(C(=O)COC(=O)CN1C(=O)NC2(CCCC2)C1=O)C1CCCCC1,inactive
19,NC(=O)NCCCC(=O)O,inactive
20,COC(=O)c1cc(C(O)(C(F)(F)F)C(F)(F)F)c(N=CN(C)C)s1,inactive
21,Clc1cc(CSc2nnnn2C2CC2)cc2c1OCCO2,inactive
22,COc1ccc(OCCN2CCN(C(=N)N)CC2)cc1,inactive
23,O=c1c2c3c(sc2[nH]c(=S)n1C1CCCC1)CCC3,inactive
24,O=C1NNS(=O)(=O)c2ccccc21,inactive
25,COc1ccc(OC)c(C2CC(c3ccco3)=NN2S(C)(=O)=O)c1 (stereo not drawn),inactive
26,Cc1ccc(-c2csc3nc(CSc4nnnn4C)[nH]c(=O)c23)s1,inactive

row,SMILES,outcome
1,COC(=O)C(C)N (stereo not drawn),inactive
2,COc1ccc(C2=CC(c3ccc(OC)c(OC)c3)n3ncnc3N2)cc1OC (stereo not drawn),inactive
3,CN(C1CCCCC1)S(=O)(=O)c1ccc2c(c1)OCCCO2,inactive
4,Oc1ccc(-c2onc3ccc(Cl)cc23)cc1,inactive
5,CCCCNC(=S)N(C)/N=C1\C(=O)Nc2ccc([N+](=O)[O-])cc21,inactive [setting not given]
6,O=S1(=O)CCC(NS(=O)(=O)c2ccc(Cl)c(Cl)c2)C1 (stereo not drawn),inactive
7,COCCNC(=O)NC(=O)N(C1CCCCC1)S(C)(=O)=O,inactive
8,S=C(NCC1CCCO1)NNc1ncnc2sc3c(c12)CCCC3 (stereo not drawn),inactive
9,C(=N\Nc1nncc2ccccc12)/c1ccc(N2CCOCC2)s1,inactive [setting not given]
10,CCSc1nnc(SCC(=O)c2c(N)n(CC(C)C)c(=O)n(C)c2=O)s1,inactive
11,NC1=NC(c2c(Cl)cccc2Cl)n2c(nc3ccccc32)N1 (stereo not drawn),inactive
12,CCOC(=O)/C(=C\c1ccc(C)s1)c1nc2sc(C)c(C)c2c(=O)[nH]1,inactive
13,Clc1ccc(C=Nc2ccc3c(c2)OCO3)c(Cl)c1,inactive
14,COc1ccc(C2=CC(c3ccc(OC)cc3)n3nnnc3N2)cc1 (stereo not drawn),inactive
15,COCCn1c(C)cc(C(=O)COC(=O)Cn2c(C)csc2=O)c1C,inactive
16,OC(Cc1nc2ccccc2[nH]1)c1nc2ccccc2[nH]1 (stereo not drawn),inactive
17,Cc1cc(-c2csc(N)n2)c(C)c(C)c1C,inactive
18,Cn1c(C(F)(F)F)nn(CN2CCN(c3cccc(C(F)(F)F)c3)CC2)c1=S,inactive
19,CC(C)(C)NC(=O)NC(=O)COC(=O)C1(C)CC1(Cl)Cl (stereo not drawn),inactive
20,Cn1nnc2c(=O)[nH]cc([N+](=O)[O-])c21,inactive
21,Clc1ccc(Cl)c(-c2ccc(-c3ncc(-c4cccs4)o3)o2)c1,inactive
22,CCOC(=O)c1c(N)sc2c1CCCS2,inactive
23,O=[N+]([O-])c1ccc(NN=C2C3CC4CC(C3)CC2C4)c(S(=O)(=O)Nc2ccc(Cl)cc2)c1,inactive
24,O=c1c(-c2cc3ccccc3o2)coc2ccccc12,inactive
25,Cc1cc(NC(=O)COC(=O)C2=NNC(=O)CC2)no1,inactive
26,Cc1cc(C(=O)Cn2cnc3c2c(=O)n(C)c(=O)n3C)c(C)n1CCC1=CCCCC1,inactive

row,SMILES,outcome
1,COc1ccc(-c2noc(CSc3ncccn3)n2)cc1OC,inactive
2,CCCN(CC1CC1)Cn1c(=S)sc2ccccc21,inactive
3,CCN(CC)[P+](N)(c1nc2ccccc2n1C)N(CC)CC,inactive
4,C=CCNS(=O)(=O)c1ccc2c(c1)OCCO2,inactive
5,O=C(OCc1cc([N+](=O)[O-])cc2c1OCOC2)C1CCC1,inactive
6,Clc1ccc2nc(CSc3ccc4ccccc4c3)cn2c1,inactive
7,C=CCN(CC=C)CC(=O)Nc1sc2c(c1C(N)=O)CCCC2,inactive
8,Cc1noc(C)c1S(=O)(=O)Nc1ccc(NS(=O)(=O)c2ccc3c(c2)OCCCO3)cc1,inactive
9,O=[N+]([O-])c1c(Sc2nnnn2-c2ccccc2)nc2sccn12,inactive
10,FC(F)(F)c1ccc(Oc2ccc(Cl)c3cccnc23)nc1,inactive
11,CCOC(=O)c1sc2nc(C(C)Sc3ncnc4sc5c(c34)CCC5)[nH]c(=O)c2c1C (stereo not drawn),inactive
12,Nc1nc(SCC(=O)NCCN2CCOCC2)nc2sc3c(c12)CCC3,inactive
13,CC(C)NC(=S)NN=C1CCCCCCCCCCC1,inactive
14,CCOC(=O)Cc1n[nH]c(=S)n1C1CCCC1,inactive
15,CC1=C(C(C)C)Nc2nnnn2C1c1ccc(Br)cc1 (stereo not drawn),inactive
16,S=C(N=P(c1ccccc1)(N1CCOCC1)N1CCOCC1)NCc1cn2ccccc2n1,inactive
17,O=C(CN1C(=O)NC2(CCCC2)C1=O)NC1CCSc2ccc(F)cc21 (stereo not drawn),inactive
18,c1ccc2c(c1)OCCOCCOCCOc1ccccc1OCCOCCO2,inactive
19,NC=C(S(=O)(=O)c1ccc(Cl)cc1)S(=O)(=O)c1ccc(Cl)cc1,inactive
20,CCCc1ccc(C2=C(C)SC3=NS(=O)(=O)CCN32)cc1,inactive
21,O=C(Nn1c(-c2cccs2)nc2sc3c(c2c1=O)CCCC3)c1cccs1,inactive
22,Fc1ccc(Cn2c3[n+](c4ccc(C(F)(F)F)cc42)CCCCC3)cc1,inactive
23,CC(Sc1nnc(-c2ccc(C(C)(C)C)cc2)o1)c1nnc(-c2ccc([N+](=O)[O-])cc2)o1 (stereo not drawn),inactive
24,O=c1/c(=C/c2ccccc2I)sc2nc3ccccc3n12,inactive
25,S=c1n(CN2CCOCC2)nc(Cc2cccs2)n1C1CCCCC1,inactive
